Screens deposited in PubChem BioAssay by National Center for Advancing Translational Sciences (NCATS).
TRHR PAM = qHTS for Small Molecule Agonists and Allosteric Enhancers of Human TRH Receptor: Primary Screen for Enhancers | Thyrotropin-releasing hormone receptor (Homo sapiens), P34981 | 0.66% of 360,000 active | enhancement, % at 2 µM | TRHR cells, fluo-8 calcium fluorescence, EC20 TRH enhancement; in the data active = enhancement above about 30%; also: 0% is about no effect
Target sequence (P34981 whole entry, looked up): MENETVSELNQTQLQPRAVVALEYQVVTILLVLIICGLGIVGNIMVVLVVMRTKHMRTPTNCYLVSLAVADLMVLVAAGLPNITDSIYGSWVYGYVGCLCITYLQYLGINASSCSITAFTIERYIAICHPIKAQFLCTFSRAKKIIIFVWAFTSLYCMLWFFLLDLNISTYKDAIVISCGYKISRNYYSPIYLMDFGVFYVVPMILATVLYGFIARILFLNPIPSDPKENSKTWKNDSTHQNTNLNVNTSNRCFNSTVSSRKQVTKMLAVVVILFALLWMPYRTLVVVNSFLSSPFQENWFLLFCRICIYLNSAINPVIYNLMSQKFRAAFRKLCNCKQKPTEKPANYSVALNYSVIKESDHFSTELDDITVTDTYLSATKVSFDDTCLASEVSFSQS
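TRHR-expressing cells loaded with fluo-8 calcium dye were read kinetically (ex 480/em 530) during compound addition, then stimulated with an EC20 of TRH (10 nM final). Enhancement of the Gq-mediated intracellular calcium response was scored.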
D1 antagonist = Antagonist of Human D 1 Dopamine Receptor: qHTS; D(1A) dopamine receptor (Homo sapiens), P21728; HEK293 TREx D1 cells, calcium flux, dopamine EC80; stronger effect = lower value; activity change, negative = inhibition, % at 10 µM; 3.2% of 360,000 active; in the data active = activity change below about -30%; also: % is scaled to controls: 0 for no effect and ±100 for the full control effect
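Cells carrying a force-coupled, tetracycline-inducible human D1 receptor report calcium flux. Each well gets a 10 s baseline, compound with 180 s monitoring, then an EC80 dopamine stimulus with a second 180 s kinetic read.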
D1 agonist = Allosteric Agonists of the Human D1 Dopamine Receptor: qHTS; 1% of 360,000 active; AID 504660, 2011; HEK293 T-REx D1 cells, calcium flux, agonist mode; activation, % at 2 µM; also: 0% is about no effect
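Inducible HEK293 T-REx D1 cells, force-coupled to calcium signalling, were plated at 4000 cells/well with tetracycline and held overnight at 30 C. After no-wash calcium dye loading, compound-evoked calcium rise over 180 s flagged agonists.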
TRHR agonist = qHTS for Small Molecule Agonists and Allosteric Enhancers of Human TRH Receptor: Primary Screen for Agonists. Thyrotropin-releasing hormone receptor (Homo sapiens), P34981. TRHR cells, calcium flux fluo-8, FDSS agonist mode. activation, % at 2 µM. 0.18% of 360,000 active. AID 493084, 2011; also: 0% is about no effect
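In this calcium-flux screen, cells bearing human TRHR are dye-loaded with fluo-8, baselined for 10 cycles, then exposed to library compounds; positive kinetic calcium responses during the agonist phase mark hits, with TRH as control.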
D1 potentiator = Potentiators of Human D1 Dopamine Receptor: qHTS; D(1A) dopamine receptor (Homo sapiens), P21728; HEK293 TREx D1 cells, calcium flux, dopamine EC20 potentiation; potentiation, % at 10 µM; 0.036% of 360,000 active; in the data active = potentiation above about 30%; also: 0% is about no effect
Starred values were filed as active, the others as inactive; · = no result shown. Rows were chosen to be rich in hits. Some 4.7% of all compounds tested hit in one or more screens of this group. Rule as the data show it, unless noted: active = activation above about 30%; inactive = the rest.

SMILES	TRHR PAM	D1 antagonist	D1 agonist	TRHR agonist	D1 potentiator
c1cncc(C2CCCCN2Cc2ccc3c(c2)OCO3)c1 (stereo unspecified)	-1	-38*	1	0	-2
CCc1ccc(-n2nc(C)c3c2NC(=O)CSC3c2ccc(C(=O)OC)cc2)cc1 (stereo unspecified)	7	-43*	9	0	1
COc1ccc(F)cc1C(=O)C1CCCN(Cc2ccc(O)cc2)C1 (stereo unspecified)	1	-2	4	1	4
CCN(CC)c1ccc(N=Cc2c(O)n(CCc3ccc(OC)c(OC)c3)c(=O)[nH]c2=O)cc1	3	3	40*	5	7
CCOC(=O)C(O)(c1ccc(NC(=S)NC(=O)c2ccc(Cl)cc2Cl)c(C)c1)C(F)(F)F (stereo unspecified)	2	-35*	54*	7	-10
CC(C)c1ccc(OCC(=O)N2CCN(CCc3ccccn3)CC2)cc1	2	5	-1	0	1
Cc1cccc(-n2c(CC3C(=O)Nc4ccc(C)cc43)nc3ccccc3c2=O)c1 (stereo unspecified)	1	8	1	0	-1
CCOC(=O)c1[nH]ncc1CN1CCCC(C(=O)c2cccc(Cl)c2)C1 (stereo unspecified)	4	-13	43*	1	-12
Cc1cccc(N2C(=O)/C(=C/N3CCN(C(=O)c4ccco4)CC3)C(=O)NC2=S)c1	1	3	2	0	-4
CCN(CC)c1ccc(N=Cc2c(O)n(Cc3ccco3)c(=O)[nH]c2=O)cc1	1	-3	31*	9	-2
CCn1c(CN2CCN(C)CC2)nc2ccccc21	-2	8	1	0	-2
CC(=O)Nc1ccc(OC(=O)N(C)c2ccccc2)cc1	3	12	3	1	-3
CC(C)c1ccc(NC(=O)CN2C(=O)CN=C(c3ccccc3)c3ccccc32)cc1	0	1	1	0	1
CC(=O)Nc1ccc(OC(=O)N(C)c2ccc(C)cc2)cc1	2	-38*	1	0	-6
CNC(=O)c1cccn(Cc2cccc(C(F)(F)F)c2)c1=O	-1	-32*	2	1	-4
CC(=O)c1cn(Cc2ccccc2C#N)c2ccccc12	-4	-34*	15	-2	-5
COc1cccc(NC(=O)c2cccn(Cc3ccccc3C)c2=O)c1	-1	-11	9	1	-5
COc1ccc(OC)c(NC(=O)Cn2cc(C(=O)c3ccccc3F)c3ccccc32)c1	3	-33*	3	0	-4
CCn1c(O)c(C=Nc2ccc(N3CCOCC3)cc2)c(=O)n(CC)c1=S	7	-4	99*	32*	-4
COc1ccc(NC(=O)CCc2nc(C3=CCN(Cc4cccc(Cl)c4)CC3)no2)cc1OC	-2	-9	8	0	-2
CCc1ccc(-n2nc(C)c3c2NC(=O)CSC3c2ccccc2C)cc1 (stereo unspecified)	-6	15	0	-1	-2
Cc1ccc(N2C(=O)/C(=C/N3CCN(C(=O)c4ccco4)CC3)C(=O)NC2=S)cc1C	-1	-35*	1	1	-6
CN1CCN(c2ccc([N+](=O)[O-])c(NCc3ccco3)c2)CC1	4	-31*	0	0	-6
CCN(CC)CCCN=Cc1c(O)n(CCc2ccc(OC)c(OC)c2)c(=O)[nH]c1=O	22	5	2	0	-7
FC(F)(F)c1ccc(CNCCc2ccc3c(c2)OCO3)cc1	10	4	35*	1	-2
SMILES	TRHR PAM	D1 antagonist	D1 agonist	TRHR agonist	D1 potentiator
O=CC(Cl)P(=O)(N1CCOCC1)N1CCOCC1 (stereo unspecified)	0	-36*	1	0	-6
O=C(Nc1ccc(C(F)(F)F)cc1)OC1CN2CCC1CC2 (stereo unspecified)	3	-5	30*	4	-3
Cc1nnc(NC(=O)c2cccn(Cc3ccccc3F)c2=O)s1	-1	2	1	0	-2
COc1ccc(C(=O)C2CCCN(Cc3ccc(F)cc3F)C2)cc1F (stereo unspecified)	-10	-32*	3	0	-3
N#Cc1cc([N+](=O)[O-])ccc1NC(=O)c1cccn(Cc2cccc(F)c2)c1=O	1	·	3	1	1
O=c1c2ccccc2nc(/C=C\c2ccc(F)cc2)n1-c1ccccc1F	-1	-24	3	0	-1
Cc1ccc(-n2nc(C)c3c2NC(=O)CSC3c2ccc(O)cc2)cc1Cl (stereo unspecified)	0	1	-1	0	0
COc1cc(/C=C2\C(=O)NC(=O)N(c3ccccc3)C2=O)c([N+](=O)[O-])cc1OC	-10	-56*	1	0	-4
COc1ccccc1N1CCN(Cc2ccccc2Cl)CC1	0	11	2	-1	-3
COc1cccc(-c2nn3c(=O)cc(CN4CCN(C(=O)COc5ccccc5C)CC4)nc3s2)c1	-1	3	1	-1	3
CC/C(CC(c1ccccc1)c1c(O)c2ccccc2oc1=O)=N\NC(N)=S (stereo unspecified)	9	-32*	4	0	-12
CCN(CCO)c1ccc(N=Cc2c(O)n(C)c(=S)[nH]c2=O)cc1	8	-24	75*	-1	0
O=S1(=O)N(Cc2ccccc2Cl)CCCN1Cc1ccccc1Cl	3	-3	19	2	3
Clc1ccc(C(OCCN2CCCCC2)c2ccccc2)cc1 (stereo unspecified)	0	-16	9	0	-4
O=S1(=O)N(Cc2ccccc2)CCCN1Cc1ccc(F)cc1Cl	20	-44*	10	1	-3
Clc1ccccc1CN1CCN(c2cccc3[nH]ccc23)CC1	1	-48*	0	0	-3
COC(=O)C(O)(c1ccc(NC(=S)NC(=O)c2ccc(Cl)cc2Cl)c(C)c1)C(F)(F)F (stereo unspecified)	0	-52*	46*	3	-12
O=[N+]([O-])c1cc(O)c(O)c([N+](=O)[O-])c1	-1	-41*	-1	0	-2
NC(=O)c1ccc(N=Cc2c(O)n(Cc3ccco3)c(=O)[nH]c2=O)cc1	-9	4	4	1	-1
COC(=O)C1=C(c2ccc(OC)c(OC)c2)C[C@@H]2CC[C@H]1N2C(=O)NCc1ccco1	3	·	-2	0	-7
CN(C)CCNC(=O)c1cccn(Cc2cccc(C(F)(F)F)c2)c1=O	-6	5	6	0	-3
